D3 antag = blocks the human D3 dopamine receptor; D3R cells, DiscoveRx beta-arrestin luminescence, antagonist mode; hits give low values; max response, negative = inhibition, %; 2.5% of 360,000 active; AID 652054; in the data active means max response below about -50%; inconclusive means no clear call, values can overlap the other calls
Target sequence (P35462 whole entry, looked up): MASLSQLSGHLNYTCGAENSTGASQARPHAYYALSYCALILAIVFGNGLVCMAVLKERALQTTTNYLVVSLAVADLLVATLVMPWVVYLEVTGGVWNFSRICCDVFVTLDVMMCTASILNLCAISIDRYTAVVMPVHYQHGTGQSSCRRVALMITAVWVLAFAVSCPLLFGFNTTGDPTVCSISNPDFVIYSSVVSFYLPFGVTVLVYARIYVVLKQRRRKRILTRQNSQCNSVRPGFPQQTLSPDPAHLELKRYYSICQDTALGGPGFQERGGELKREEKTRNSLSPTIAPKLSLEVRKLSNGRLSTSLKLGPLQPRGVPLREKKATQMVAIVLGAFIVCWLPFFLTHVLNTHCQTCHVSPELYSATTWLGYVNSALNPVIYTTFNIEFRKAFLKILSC
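Cells expressing the human receptor were seeded at 1500 cells/well, incubated overnight at 37 degrees C in 5% CO2, then exposed to library compounds with dopamine controls for 90 minutes at 37 degrees C before luminescent detection.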
DRD3 agonist = D3 dopamine receptor (human) agonism; P35462; 0.58% of 410,000 active; D3R DiscoveRx beta-arrestin cells, luminescence, 90 min; max activation, %; in the data active means max activation above about 30%
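Agonist mode: compounds and dopamine controls were applied to plated cells for 90 min at 37 degrees C after an overnight attachment at 1500 cells/well. Luminescent read-out followed 30 - 60 minutes at room temperature with DiscoveRx detection reagent.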
IL-1B inflam inh = blocks inflammasome-driven IL-1 beta release; THP-1 LPS/ATP IL-1B secretion, AlphaLISA, 16 h; hits give low values; activity change, % at 57.5 µM; 4.7% of 360,000 active; AID 743279; in the data active means activity change below about -50%; inconclusive means mostly about -30% to -49%
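Secreted IL-1B measured by AlphaLISA bead assay after 16 h compound exposure of THP-1 cells; compounds (final up to 57.5 uM) added 1 h before LPS (250 ng/mL) and ATP (1.25 mM) stimulation; lower signal means less secretion.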
ATXN2 expr inh = ATXN2 expression inhibition | 0.72% of 360,000 active | HEK-293 ATXN2-luciferase reporter, luminescence, 24 h | Potency, µM (highest dose often 57 µM), actives largely listed as inhibitors; further: nearly all actives have a fitted effect of over 55% in size
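qHTS (up to 57 uM final) was run with 24 h compound exposure of reporter cells at 37 °C. Each well was multiplexed: SteadyGlo luminescence measured ATXN2-luciferase expression after a fluorogenic Gly-Phe-AFC viability readout (25 uM final).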
a7 integrin act = activators of alpha7 integrin expression for muscular dystrophy; alpha7betagal myoblasts, beta-gal FDG fluorescence, 48 h; Potency, µM (series often up to 38.3 µM), hits mostly activators; 0.064% of 350,000 active; AID 624291; further: nearly all actives have a fitted effect of over 60% in size
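Alpha7betagal+/- myoblasts (passage 13) were plated 16-24 hr, then exposed to compounds (1:260 dilution of DMSO stock) for 48 hours at 37C. After MPER lysis, β-galactosidase reporter activity was read as FDG fluorescence (ex 480/em 540) after 30 minutes.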
ATXN viability = reduces viability in counter-screen for ATXN expression inhibitors | 0.49% of 400,000 active | AID 651635 | S2 cells (HEK-293 line with an ATXN2-luciferase reporter) viability, CellTiter-Fluor protease fluorescence, 24 h | Potency, µM (doses to about 56.7 µM), actives largely listed as cytotoxic; further: nearly all actives have a fitted effect of over 40% in size
Of the large screens only hits and unclear results are named; the others gave an inactive call. Only some compounds are listed: those with a hit (about 7% of all), similar ones and a draw of the others. Unless noted, the call rests on the fitted dose curve; in most records, active means well fitted curve in the direction sought with a large enough effect; inconclusive means small, poorly fitted or top-dose-only effect, or another doubt; inactive means no such curve, though single readings can be large; an effect the other way counts as inactive or inconclusive.

CCCN1CCc2c(sc(NC(=S)NC(=O)c3ccccc3)c2C#N)C1	DRD3 agonist 38, ATXN viability inconclusive
CCOC(=O)CC1(c2ccc(OC)c(OC)c2)C(=O)c2ccccc2C1=O	none (no result: IL-1B inflam inh)
O=C(Nc1nc2ccc(F)cc2s1)c1nc(S(=O)(=O)Cc2ccccc2F)ncc1Cl	ATXN2 expr inh 25µM, ATXN viability 11µM (no result: D3 antag, IL-1B inflam inh, a7 integrin act)
CCC(C)C(NC(=O)c1ccccc1NC(=O)c1ccco1)C(=O)O (centres undefined)	none
CC(C)OCCCN1C(=O)c2[nH]nc(-c3ccccc3O)c2C1c1cccc(OCc2ccccc2)c1 (centres undefined)	DRD3 agonist 30 (no result: D3 antag, IL-1B inflam inh, ATXN2 expr inh, a7 integrin act, ATXN viability)
N=c1n(Cc2ccccc2)c2ccccc2n1CC(O)c1ccccc1 (centres undefined)	IL-1B inflam inh inconclusive, ATXN viability inconclusive
CCCSc1nc(N)c2c3c(sc2n1)CN(C)CC3	none
CC1CN(C(=O)c2cccs2)CC(C)O1 (centres undefined)	none
Cc1cccc(NC(=O)c2ccc3c(c2)CCN3S(=O)(=O)c2ccccc2)c1C	none (no result: D3 antag, IL-1B inflam inh, a7 integrin act)
CCCn1c(N)c(C(=O)CSc2nnc(Cc3cccs3)n2C2CC2)c(=O)n(C)c1=O	none (no result: ATXN2 expr inh)
CN(C)S(=O)(=O)c1cccc(C(=O)Nc2ccc3c(c2)CCC3)c1	a7 integrin act 2.82µM
N#CC1=C(SCC(=O)NC23CC4CC(CC(C4)C2)C3)NC(=O)C(C#N)C12CCCCC2 (centres undefined)	IL-1B inflam inh inconclusive, ATXN2 expr inh inconclusive, ATXN viability inconclusive
COc1cccc(-c2cnc3c(NC=O)cc(-c4ccoc4)cn23)c1	ATXN viability inconclusive (no result: a7 integrin act)
Cc1cc(C)cc(CC(Cc2nc3ccccc3[nH]2)c2nc3ccccc3[nH]2)c1 (centres undefined)	D3 antag inconclusive, IL-1B inflam inh -69.3, ATXN2 expr inh inconclusive, ATXN viability inconclusive
Cc1ccc2oc(C(=O)Nc3ccc(S(=O)(=O)N4CCCC(C)C4)cc3)cc(=O)c2c1 (centres undefined)	none (no result: D3 antag, IL-1B inflam inh, a7 integrin act)
Cc1ccccc1NC(=O)Nc1nnc([C@@H]2C[C@H](O)[C@@H](CO)O2)s1	DRD3 agonist 53.9 (no result: a7 integrin act)
Cc1ccccc1OCC(O)Cn1c(=N)n(Cc2ccccc2)c2ccccc21 (centres undefined)	IL-1B inflam inh -106.4, ATXN2 expr inh inconclusive, ATXN viability 31.6µM
COC(=O)CSc1nnc(-c2sc3ccccc3c2Cl)o1	ATXN2 expr inh 22.4µM
CC1CCN(Cc2cnc(Cl)s2)CC1	none
Cc1ccccc1NC(=O)Cc1nnc(NC(=O)Nc2ccccc2F)s1	ATXN2 expr inh inconclusive
COc1ccc(C(C(=O)NC2CCCC2)N(C(=O)c2csnn2)C2CCCC2)cc1 (centres undefined)	none
CCOC(=O)C1CCCN(C(=O)Cn2ncc3c([nH]c4ccccc43)c2=O)C1 (centres undefined)	IL-1B inflam inh -84, ATXN viability inconclusive
COCCCNC(=O)[C@H](Cc1ccccc1)NC(=O)CC[C@H]1O[C@@H](n2ccc(=O)[nH]c2=O)[C@H](O)[C@@H]1O	D3 antag -56 (no result: a7 integrin act)
NC(=O)c1cc(S(=O)(=O)N2CCCC2)ccc1OCCOc1ccccc1	IL-1B inflam inh -51.1
CC(=O)N1CCCN(Cc2nc(C3(c4ccc(C)cc4)CCCC3)no2)CC1	none
COC(=O)COc1ccc(S(=O)(=O)Nc2cc([N+](=O)[O-])ccc2C)cc1	none
Cc1ccc(S(=O)(=O)N(C)C[C@H]2Oc3ccc(NC(=O)C4CCCCC4)cc3C(=O)N([C@H](C)CO)C[C@H]2C)cc1	IL-1B inflam inh -68.6
Cc1cc(NC2CCCCC2)nc2ccccc12	D3 antag -66.6, IL-1B inflam inh -91.5, ATXN viability inconclusive (no result: ATXN2 expr inh)
Cn1cccc1-c1cc(C(=O)N/N=C/c2ccc(F)cc2)[nH]n1	D3 antag -82, IL-1B inflam inh inconclusive
Cc1ccc(CN(C)CC(=O)Nc2ccc3c(c2)CCC3)cc1	IL-1B inflam inh -66.4
O=C(NNc1ccccc1Br)C(O)(c1cccc(C(F)(F)F)c1)c1cccc(C(F)(F)F)c1	IL-1B inflam inh -59.2, ATXN2 expr inh inconclusive (no result: ATXN viability)
C=C(C)[C@@H]1CCC2(C(=O)O)CC[C@]3(C)[C@H](CC[C@@H]4[C@@]5(C)CCC(=O)C(C)(C)[C@@H]5CC[C@]43C)[C@@H]12 (some centres undefined)	none
Oc1ccc(C[C@H]2CNCCN2CCc2cc(C(F)(F)F)cc(C(F)(F)F)c2)cc1	IL-1B inflam inh inconclusive, ATXN2 expr inh inconclusive (no result: ATXN viability)
Cc1ccc2nc(-c3ccc(Cl)cc3)c(Cc3cccc(Cl)c3)n2c1	ATXN2 expr inh inconclusive, ATXN viability 28µM (no result: a7 integrin act)
O=C(NCCN1CCC(n2c(=O)[nH]c3ccccc32)CC1)c1ccc(OC(F)(F)F)cc1	D3 antag -86, IL-1B inflam inh inconclusive (no result: a7 integrin act)
OC(CNCc1ccc(Cl)cc1)COc1ccccc1 (centres undefined)	D3 antag inconclusive (no result: ATXN2 expr inh)
O=C(CSc1nc(-c2ccccc2)c(-c2ccccc2)[nH]1)NCC1CCCO1 (centres undefined)	none (no result: ATXN2 expr inh)
COC(=O)c1[nH]c2cc(OC)ccc2c1NC(=O)c1ccc2c(c1)OCO2	none
Cc1cccc(OCCN2CSC(=S)N(C)C2)c1	IL-1B inflam inh -96
Cc1ccc(S(=O)(=O)N2CCN(C(=O)C3CC3C)CC2)c(C)c1 (centres undefined)	D3 antag -64.1
O=C(NCCc1ccc(F)cc1)c1cccc(NC(=O)c2ccccc2)c1	IL-1B inflam inh inconclusive
Cc1ccc(C(=O)Oc2oc(-c3ccco3)nc2C=Nc2ccc(Cl)cc2)cc1	IL-1B inflam inh -51
CC(C)CC(=O)NC(=S)Nc1ccc(N2CCN(C(=O)c3cccs3)CC2)cc1	IL-1B inflam inh -58, ATXN2 expr inh inconclusive, ATXN viability inconclusive
CN(C)c1ccc(C2CC(c3cccc(NS(C)(=O)=O)c3)=NN2C(=O)c2ccccc2)cc1 (centres undefined)	IL-1B inflam inh -58
COc1cc(NC(=O)c2cccnc2)c(Cl)cc1NC(=O)c1ccccc1	ATXN viability inconclusive
CCC(CC)C(=O)OCc1cc(=O)n2nc(C3CCCCC3)sc2n1	none (no result: D3 antag, IL-1B inflam inh, a7 integrin act)
COc1cccc(NC(=O)Nc2nc(-c3ccc(OC)c(OC)c3)cs2)c1	DRD3 agonist 49, IL-1B inflam inh -104, ATXN2 expr inh 3.2µM, ATXN viability 8.9µM
CCO[C@H]1OC(C(=O)N2CCN(C)CC2)=C[C@@H](c2ccc(C(F)(F)F)cc2)[C@@H]1CCCO	none
CC(C)=CC(=O)OCc1cc([N+](=O)[O-])cc2c1OCOC2	IL-1B inflam inh -52.9

Screening results from PubChem BioAssay.
